Measured values reported in PubChem BioAssay AID1159580 (chemical genetic matrix, 2015).
Hit rate of the full screen: of about 5,500 compounds, about 2,000 (36%) were called active. Inconclusive results (about 18%) are left out. Rule as the data show it: active = normalized growth mostly below about 0.91 (no sharp cut-off); inconclusive = no clear call, values can overlap the other calls; inactive = mostly above about 0.92. The list shows a part of the results.

Assay: chemical genetic growth profiling, strain panel (AID 1159580);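 also: tested at 20 µM; growth read once vehicle control cultures reached saturation at 30 °C; 1 = growth at the plate median or of vehicle wells; lower values mean less growth of the strain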
Details: S. cerevisiae deletion strains, growth OD

Measured: normalized growth

CN(C)CCc1c[nH]c2ccc(C[C@H]3COC(=O)N3)cc12
inactive: locus YAL021C, strain ccr4, active compounds read low 1.02 | locus YAL026C, strain drs2, active compounds read low 1.01 | locus YAL030W, strain snc1, active compounds read low 1.01 | locus YBL061C, strain skt5, active compounds read low 1.01 | locus YBR009C, strain hhf1, active compounds read low 1.01 | locus YBR023C, strain chs3, active compounds read low 1.01 | locus YBR171W, strain sec66, active compounds read low 1.02 | locus YBR231C, strain swc5, active compounds read low 0.993 | locus YBR279W, strain paf1, active compounds read low 1.01 | locus YCL011C, strain gbp2, active compounds read low 1.01 | locus YCL016C, strain dcc1, active compounds read low 1 | locus YCL061C, strain MRC1, active compounds read low 1.01 | locus YCL069W, strain vba3, active compounds read low 1.01 | locus YCR088W, strain abp1, active compounds read low 1.01 | locus YDL005C, strain med2, active compounds read low 1.01 | locus YDL040C, strain nat1, active compounds read low 1.01 | locus YDR001C, strain nth1, active compounds read low 1.01 | locus YDR069C, strain doa4, active compounds read low 1.02 | locus YDR137W, strain rgp1, active compounds read low 0.993 | locus YDR159W, strain sac3, active compounds read low 1.04 | locus YDR195W, strain ref2 0.978 | locus YDR297W, strain sur2, active compounds read low 1.01 | locus YDR334W, strain swr1, active compounds read low 1.02 | locus YDR335W, strain msn5, active compounds read low 1.01 | locus YDR392W, strain spt3, active compounds read low 1.03 | locus YEL003W, strain gim4, active compounds read low 1 | locus YEL037C, strain rad23, active compounds read low 1.01 | locus YEL061C, strain CIN8 (second series), active compounds read low 1.01 | locus YER015W, strain faa2, active compounds read low 1.01 | locus YER016W, strain bim1, active compounds read low 1.01 | locus YER111C, strain swi4, active compounds read low 1.02 | locus YER155C, strain BEM2 (second series), active compounds read low 1.06 | locus YFR010W, strain ubp6, active compounds read low 1.02 | locus YGL167C, strain pmr1, active compounds read low 1.01 | locus YGL173C, strain kem1, active compounds read low 1 | locus YGL227W, strain vid30, active compounds read low 1.01 | locus YGL240W, strain doc1, active compounds read low 1.01 | locus YGL253W, strain hxk2, active compounds read low 0.998 | locus YHR013C, strain ard1, active compounds read low 1 | locus YHR027C, strain rpn1, active compounds read low 1.01 | locus YHR030C, strain SLT2, active compounds read low 1.02 | locus YHR079C, strain IRE1, active compounds read low 0.986 | locus YHR142W, strain chs7, active compounds read low 0.992 | locus YJL092W, strain hpr5, active compounds read low 1.01 | locus YJL095W, strain BCK1 (second series), active compounds read low 1.01 | locus YJL095W, strain BCK1, active compounds read low 1 | locus YJL115W, strain asf1, active compounds read low 1.01 | locus YJL129C, strain trk1, active compounds read low 0.988 | locus YJL154C, strain vps35, active compounds read low 1.01 | locus YJL164C, strain tpk1, active compounds read low 1.02 | locus YJL166W, strain qcr8, active compounds read low 1.01 | locus YJR066W, strain TOR1, active compounds read low 0.966 | locus YKL160W, strain elf1, active compounds read low 1 | locus YKR026C, strain gcn3, active compounds read low 0.992 | locus YKR091W, strain srl3, active compounds read low 0.997 | locus YLL001W, strain dnm1, active compounds read low 1.01 | locus YLL026W, active compounds read low 1.01 | locus YLL041C, strain sdh2, active compounds read low 1.01 | locus YLR027C, strain aat2, active compounds read low 1.01 | locus YLR113W, strain HOG1, active compounds read low 0.972 | locus YLR221C, strain rsa3, active compounds read low 1.02 | locus YLR258W, strain gsy2, active compounds read low 1.01 | locus YLR262C, strain YPT6 (second series), active compounds read low 1.01 | locus YLR320W, strain mms22, active compounds read low 1.01 | locus YLR342W, strain FKS1, active compounds read low 1.01 | locus YLR357W, strain rsc2, active compounds read low 0.973 | locus YLR370C, strain arc18, active compounds read low 1.01 | locus YLR384C, strain iki3, active compounds read low 1 | locus YML120C, strain ndi1, active compounds read low 1.02 | locus YMR058W, strain fet3, active compounds read low 1.01 | locus YMR125W, strain sto1, active compounds read low 1.01 | locus YMR129W, active compounds read low 1.01 | locus YMR205C, strain PFK2, active compounds read low 0.998 | locus YMR231W, strain pep5, active compounds read low 1 | locus YNL071W, strain lat1, active compounds read low 1.01 | locus YNL183C, strain NPR1, active compounds read low 0.978 | locus YNL209W, strain ssb2, active compounds read low 1.01 | locus YNL248C, strain rpa49, active compounds read low 1 | locus YNL322C, strain KRE1 (second series), active compounds read low 1.01 | locus YNR049C, strain mso1, active compounds read low 1.01 | locus YOR001W, strain rrp6, active compounds read low 0.998 | locus YOR070C, strain gyp1, active compounds read low 1.01 | locus YOR080W, strain dia2, active compounds read low 1 | locus YOR083W, strain WHI5, active compounds read low 1 | locus YOR106W, strain vam3, active compounds read low 1 | locus YOR231W, strain MKK1, active compounds read low 0.999 | locus YOR265W, strain rbl2, active compounds read low 1.01 | locus YOR270C, strain vph1, active compounds read low 0.991 | locus YOR290C, strain snf2, active compounds read low 1.01 | locus YPL051W, strain arl3, active compounds read low 1.01 | locus YPL078C, strain atp4, active compounds read low 1 | locus YPL106C, strain sse1, active compounds read low 1.04 | locus YPL240C, strain hsp82, active compounds read low 1.01 | locus YPL256C, strain CLN2, active compounds read low 1.02
